In PubChem BioAssay:
Active and inactive are the calls of the source.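 Rule for the calls, unless noted: active = thallium flux through the channel raised or lowered by more than 3 SD from vehicle-only wells, actives on both sides; inactive = the rest.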

Key:
[1] = liver-stage malaria parasite growth inhibition, primary screen, cell-based, HepG2, luciferase luminescence, HepG2 viability (AID 624349; in the data active = parasite load remaining mostly below about 12%, no sharp cut-off; inactive = mostly above about 10%;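 note: 100% = mean of DMSO negative control wells on the same plate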); conditions: P. berghei liver stage in HepG2, luciferase luminescence, concentration not given here; parasite load remaining: stronger effect = lower value; viability: measured here: HepG2 viability without parasites
[2] = Cy5 fluorescence interference with SSB-bound oligo, artefact control for HCV NS3 helicase inhibitor project, biochemical, NIH Clinical Collection, E. coli SSB (AID 743268; call rule not given here)
[3] = system: Hepatitis C virus NS3 helicase; assay: HCV NS3 helicase inhibitors, primary screen, biochemical, fluorescence polarization, NIH Clinical Collection (AID 743270; call rule not given here); conditions: NS3 helicase binding to Cy5-dT15 DNA, stronger effect = higher value, concentration not given here
[4] = target: Single-stranded DNA-binding protein (Escherichia coli (strain K12)) (UniProt P0AGE0); assay: E. coli SSB displacement from DNA, counter-screen for HCV NS3 helicase inhibitor project, biochemical, fluorescence polarization, NIH Clinical Collection (AID 743271; in the data active = inhibition above about 28%); conditions: stronger effect = higher value, concentration not given here
[5] = fluorescence interference in NS3h assay format, artefact control for HCV NS3 helicase inhibitor project, biochemical, NIH Clinical Collection (AID 743272; call rule not given here;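 note: HCV NS3 helicase with a Cy5 labelled single stranded DNA probe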); conditions: fluorescence interference counterscreen, stronger effect = lower value
[6] = modulation of C. elegans fzo-1 (AID 1259413; call rule not given here;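 note: fzo-1 mutant C. elegans worms in liquid wells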); conditions: C. elegans fzo-1 modulator screen, mean read-out; stronger effect = higher value
F380Y = assay: modulators of BK channel variants, profiling panel, selectivity assay, cell-based, U2OS BacMam, thallium flux, beta subunits (AID 1259406); conditions: at 30 µM;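 note: initial slope of Thallos dye fluorescence rise after thallium is added; log ratio against the mean of 0.3% DMSO vehicle wells on the same plate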
F380Y/beta1 = assay: as above; conditions: at 30 µM
F380Y/beta2Delta = assay: as above; conditions: at 30 µM
F380Y/beta4 = assay: as above; conditions: at 30 µM
[7] = target: Calcium-activated potassium channel subunit alpha-1 (Homo sapiens) + Leucine-rich repeat-containing protein 26 (Homo sapiens) (UniProt Q12791+Q2I0M4); assay: as above; conditions: F380Y/Slo1WT/gamma1, at 30 µM
Chain of Calcium-activated potassium channel subunit alpha-1 (Homo sapiens) + Leucine-rich repeat-containing protein 26 (Homo sapiens) (Q2I0M4 whole entry, looked up, one chain of several): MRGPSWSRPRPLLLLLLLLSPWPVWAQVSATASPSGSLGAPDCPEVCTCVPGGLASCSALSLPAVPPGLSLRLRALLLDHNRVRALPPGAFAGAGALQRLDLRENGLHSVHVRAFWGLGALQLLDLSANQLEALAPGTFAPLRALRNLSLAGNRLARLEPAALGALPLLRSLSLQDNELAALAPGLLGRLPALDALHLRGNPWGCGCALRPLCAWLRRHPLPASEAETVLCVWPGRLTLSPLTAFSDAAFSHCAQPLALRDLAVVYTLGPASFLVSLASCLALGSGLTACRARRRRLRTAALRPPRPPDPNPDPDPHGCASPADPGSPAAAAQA

R275C = assay: as above; conditions: at 30 µM
R275C/beta1 = assay: as above; conditions: at 30 µM
R275C/beta2Delta = assay: as above; conditions: at 30 µM
R275C/beta4 = assay: as above; conditions: at 30 µM
R275C/Slo1WT/beta2 = assay: as above; conditions: at 30 µM
[8] = sensitizers of A549 cells to miR-34 induction, primary screen, imaging, A549 dox-inducible miR-34, nuclei and caspase counts (AID 1347080;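 active = compounds whose cell count with miR-34 switched on is under 0.7 times the count with it off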); conditions: A549 miR-34 inducible, Hoechst nuclei count, 48 h
[9] = viability rescue of complex I mutant cybrids, primary screen, cell-based, galactose medium, ATP luminescence (AID 1645843;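 active = z-score of at least 1.8 in each of two replicates, scored against plate mean and spread of sample wells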;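 note: positive z means more ATP and so rescue of galactose-driven cybrid death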); conditions: complex I mutant cybrid cells, 72 h, stronger effect = higher value
[10] = survival rescue of mitochondrial mutant cells in low glucose, primary screen, MELAS cybrids, Rieske KO mouse fibroblasts, CellTiter-Glo (AID 1508586;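 active = mean z-score across replicates of 1.96 or higher in either the MELAS or the Rieske mutant cell line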;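 note: z relative to plate mean and SD of compound and empty wells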)
[11] = stronger effect = lower value, cell number ratio, induced over uninduced
[12] = measured here: relative caspase fold change +Dox/-Dox
[13] = measured here: total cells with miR-34 induction, stronger effect = lower value
[14] = measured here: total cells without miR-34 induction

COc1cc(C[C@@H](CO)[C@H](CO)Cc2ccc(O)c(OC)c2)ccc1O
inactive: parasite load remaining [1] 74.6% | fluorescence ratio [2] 0.93 | inhibition [3] -1.09% | inhibition [4] 3.54% | fluorescence ratio [5] 0.88 | mean signal [6] 248 | log fold change Tl+ flux (F380Y) 0.00354 | log fold change Tl+ flux (F380Y/beta1) 0.0295 | log fold change Tl+ flux (F380Y/beta2Delta) 0.0145 | log fold change Tl+ flux (F380Y/beta4) 0.00227 | log fold change Tl+ flux [7] 0.0262 | log fold change Tl+ flux (R275C) -0.00612 | log fold change Tl+ flux (R275C/beta1) -0.00624 | log fold change Tl+ flux (R275C/beta2Delta) -0.0204 | log fold change Tl+ flux (R275C/beta4) -0.0506 | log fold change Tl+ flux (R275C/Slo1WT/beta2) 0.0317
77.7%: viability [1]

CCCCC(=O)OC1(C(=O)CO)CCC2C3CCC4=CC(=O)CCC4(C)C3C(O)CC21C (stereo not given)
7000: cell count [8, 14]
2.66: fold change [8, 12]
6880: cell count [8, 13]
100%: viability [1]
active: log fold change Tl+ flux (F380Y) -0.858 | log fold change Tl+ flux (F380Y/beta1) -0.315 | log fold change Tl+ flux (F380Y/beta2Delta) -0.396 | log fold change Tl+ flux (F380Y/beta4) -0.379 | log fold change Tl+ flux [7] -0.495 | log fold change Tl+ flux (R275C/beta1) 0.44 | log fold change Tl+ flux (R275C/beta2Delta) 0.266 | log fold change Tl+ flux (R275C/beta4) 0.327
inactive: parasite load remaining [1] 89.7% | fluorescence ratio [2] 1.04 | inhibition [3] -5.91% | inhibition [4] -5.05% | fluorescence ratio [5] 1.01 | mean signal [6] 256 | fold change [8, 11] 0.983 | z-score [9] 0.245 | log fold change Tl+ flux (R275C) 0.0146 | log fold change Tl+ flux (R275C/Slo1WT/beta2) -0.00582

CC1c2cccc(O)c2C(O)=C2C(=O)C3(O)C(O)=C(C(N)=O)C(=O)C(N(C)C)C3C(O)C21 (stereo not given)
inactive: parasite load remaining [1] 45.4% | fluorescence ratio [2] 1.05 | inhibition [3] -13.2% | inhibition [4] -2.76% | fluorescence ratio [5] 1 | mean signal [6] 241 | fold change [8, 11] 1.04 | z-score [9] -1.48 | log fold change Tl+ flux (F380Y) 0.0135 | log fold change Tl+ flux (F380Y/beta2Delta) -0.0466 | log fold change Tl+ flux (F380Y/beta4) -0.028 | log fold change Tl+ flux [7] -0.0167 | log fold change Tl+ flux (R275C) -0.0534 | log fold change Tl+ flux (R275C/beta1) -0.0443 | log fold change Tl+ flux (R275C/beta2Delta) -0.0148 | log fold change Tl+ flux (R275C/beta4) -0.108 | log fold change Tl+ flux (R275C/Slo1WT/beta2) -0.0846
2010: cell count [8, 14]
132%: viability [1]
active: log fold change Tl+ flux (F380Y/beta1) -0.12
1.1: fold change [8, 12]
2090: cell count [8, 13]

COc1cc(C)c(/C=C/C(C)=C/C=C/C(C)=C/C(=O)O)c(C)c1C
10300: cell count [8, 13] | cell count [8, 14]
inactive: parasite load remaining [1] 45.7% | fluorescence ratio [2] 1.04 | inhibition [3] 4.09% | inhibition [4] 4.1% | fluorescence ratio [5] 1 | mean signal [6] 260 | fold change [8, 11] 0.995 | z-score ([10]; MELAS cybrid survival, CellTiter-Glo 48 h, stronger effect = higher value) 0.713 | z-score [9] -0.775 | log fold change Tl+ flux (F380Y) -0.0381 | log fold change Tl+ flux (F380Y/beta4) 0.0442 | log fold change Tl+ flux (R275C) -0.0134 | log fold change Tl+ flux (R275C/Slo1WT/beta2) -0.0131
100%: viability [1]
1.44: z-score ([10]; Rieske KO mouse fibroblast survival, CellTiter-Glo 72 h)
2.52: fold change [8, 12]
active: log fold change Tl+ flux (F380Y/beta1) 0.176 | log fold change Tl+ flux (F380Y/beta2Delta) 0.35 | log fold change Tl+ flux [7] 0.229 | log fold change Tl+ flux (R275C/beta1) 0.389 | log fold change Tl+ flux (R275C/beta2Delta) 0.261 | log fold change Tl+ flux (R275C/beta4) 0.228
